# Source: PubChem BioAssay AID977630 (Broad Institute, 2014)
# The whole screen tested about 1,600 compounds, of which fewer than 10 were called active. Inconclusive results (about 48%) are left out.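 Rule for the calls: active = Normal-ribosome green reporter loss at least double humanized-ribosome red reporter loss, with overall culture growth inhibition under a set limit; inconclusive = no clear call, values can overlap the other calls; inactive = the rest.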 A selection follows. Potency and affinity values are given separately.
# Test: E. coli growth inhibition, wild-type GFP versus H38 humanized RFP strain – H38 mutant RFP vs wild-type GFP, cherry-pick, dose response (AID 977630)
# Settings: mixed culture, 24 h; series mostly up to 50 µM; activity change, negative = inhibition: at the top concentration
row,SMILES,"activity change, negative = inhibition"
1,CC(C)(C)NC(=O)C(c1ccncc1)N(Cc1ccc(F)cc1)C(=O)c1ccc(-c2ccccc2)[nH]1 (stereo unspecified),7.88 (inactive)
2,Cc1ccc(C(=O)C2Oc3ccccc3C3CC(c4ccc(C)cc4)=NN23)cc1 (stereo unspecified),9.36 (inactive)
3,Cc1nc(N2CCC(C)CC2)c(C#N)c(C)c1[N+](=O)[O-],-13.2 (inactive)
4,Cc1cc(NC(=O)CCN2C(=O)C3C4C=CC(C4)C3C2=O)ccc1Br (stereo unspecified),-16.8 (inactive)
5,CCOc1ccc2[nH]c3c(NCCN(C)C)ncnc3c2c1,-14.5 (inactive)
6,Cc1ccc(S(=O)(=O)N(C(=O)c2ccncc2)c2ccc(OC(=O)c3ccncc3)cc2)c(C)c1,-4.92 (inactive)
7,COc1ccc(C(NC(=O)C2CCN(CCOc3ccc(Cl)cc3Cl)CC2)c2ccccc2C)cn1 (stereo unspecified),-11.5 (inactive)
8,COc1cccc(-c2ccc(NC(=O)C3CCCN(Cc4cnn(C(C)C)c4)C3)cc2)c1 (stereo unspecified),-10.3 (inactive)
9,Cc1cccc(NC(=O)c2c(C)nn(-c3ccccc3)c2Cl)c1,-12.1 (inactive)
10,CC(C)Oc1cccc(C(=O)C2CCCN(C(=O)c3cc(C(F)(F)F)[nH]n3)C2)c1 (stereo unspecified),-16.1 (inactive)
11,Cc1ccccc1-c1nc(CS(=O)(=O)CC(=O)N2CCCCC2)c(C)o1,-7.64 (inactive)
12,COc1cccc(NC(=O)C(c2ccccc2)N2CCN(c3ccccn3)CC2)c1 (stereo unspecified),0.522 (inactive)
13,COC(=O)c1ccc2nc(-c3ccc(F)cc3)c(Cc3cccc(F)c3)n2c1,8.32 (inactive)
14,COc1ccc(-c2nn(-c3ccccc3C)cc2CNCc2cccnc2)cc1F,0.878 (inactive)
15,CC1CCc2c(sc3ncn4c(SCC(=O)NCc5ccco5)nnc4c23)C1 (stereo unspecified),0.062 (inactive)
16,CC1CN(CC(=O)Nc2nc3ccccc3s2)CC(C)O1 (stereo unspecified),9.37 (inactive)
17,O=S(=O)(Nc1ccccc1N1CCCCC1)c1cccs1,-10.8 (inactive)
18,Cc1ccn2cc(-c3cccc(NC(=O)c4cccs4)c3)nc2c1,-0.986 (inactive)
19,O=S(=O)(Cc1ccc(Cl)cc1)N1CCN(Cc2ccc3c(c2)OCO3)CC1,33 (inactive)
20,Cc1cccc(NS(=O)(=O)c2cc3c(cc2C)NC(=O)CO3)c1,2.86 (inactive)
21,O=C(CSCc1c(Cl)cccc1Cl)NCc1ccccn1,-3.03 (inactive)
22,Cc1cccc(N2CCN(Cc3nc(-c4ccc(F)cc4F)oc3C)CC2)n1,-12.6 (inactive)

row,SMILES,"activity change, negative = inhibition"
1,CCNc1nc(N)c(C(=O)C23CC4CC(CC(C4)C2)C3)s1,-3.15 (inactive)
2,CNC(=O)c1sc(-c2ccccn2)nc1C,43.1 (inactive)
3,Cc1cc(C)c(OCCN(C)Cc2ccccc2)c(Br)c1,-6.16 (inactive)
4,O=C(Nc1cc(S(=O)(=O)N2CCCCC2)ccc1N1CCCCC1)C1CC1,-2.36 (inactive)
5,CCCCNC(=O)c1c(N)[nH]c(C(=O)c2ccccc2)c1-c1ccccn1,-9.15 (inactive)
6,Cc1nn(S(=O)(=O)c2ccc(Cl)cc2)c(C)c1Sc1ccc([N+](=O)[O-])cc1,2.54 (inactive)
7,Cc1cccc(NC(=O)c2sc3nc(-c4ccccc4)cn3c2C)n1,-13.7 (inactive)
8,COC(=O)c1ccc(CSc2nc3ccccc3s2)o1,1.79 (inactive)
9,COc1ccccc1-c1noc2ncnc(Nc3ccccc3C)c12,-1.41 (inactive)
10,O=C(c1cccs1)c1c[nH]cc1-c1ccccc1,-0.904 (inactive)
11,Cc1ccc(CSCC(=O)Nc2ccccc2F)cc1,-11.7 (inactive)
12,COc1ccc(NC(=O)c2ccc(COc3ccccc3Br)o2)c(OC)c1,-8.05 (inactive)
13,CCc1nnc(NC(=O)CSc2ncc(-c3ccccc3)[nH]2)s1,7.1 (inactive)
14,COc1cccc(NC(=O)C2CCC(CNS(=O)(=O)c3cccc4cccnc34)CC2)c1 (stereo unspecified),-8.77 (inactive)
15,CCOC(=O)c1sc(Nc2cccc(Cl)c2)nc1C,5.47 (inactive)
16,Cn1c(=O)n(C)c2cc([N+](=O)[O-])c(N3CCN(C(=O)c4cccc(F)c4)CC3)cc21,-2.34 (inactive)
17,Brc1ccc(-c2nc3c4ccccc4ccn3c2Cc2ccccc2)cc1,5.21 (inactive)
18,CCN(CC)CC(=O)Nc1sc2c(c1C(=O)c1ccccc1OC)CCC2,-11.9 (inactive)
19,O=S(=O)(Cc1ccco1)Cc1nc(-c2ccc(Cl)cc2)cs1,-12 (inactive)
20,Cc1ccccc1NS(=O)(=O)c1cc(C(=O)NCCC2=CCCCC2)ccc1C,-6.86 (inactive)
21,Cc1c(CCOC(=O)C23CC4CC(CC(C4)C2)C3)sc[n+]1Cc1ccccc1,-16.3 (inactive)
22,O=C(CSc1nnc(-c2ccccc2F)n1C1CC1)Nc1cccnc1Cl,-0.733 (inactive)

row,SMILES,"activity change, negative = inhibition"
1,CSc1ccc(CN(C)CC(=O)NC(C)c2ccccc2)cc1 (stereo unspecified),-9.26 (inactive)
2,COc1cc[n+]([O-])cc1[N+](=O)[O-],5.53 (inactive)
3,COc1ccc(OC2C(=O)N(Cc3ccc4c(c3)OCO4)C2c2sccc2C)cc1 (stereo unspecified),-11.6 (inactive)
4,COc1ccc(C(=O)C[n+]2ccc3c(c2)nc(-c2cc(OC)c(OC)cc2OC)n3C)cc1,-22.4 (inactive)
5,c1coc(CSc2ncnc3c2oc2ccccc23)c1,1.36 (inactive)
6,COc1cccc(SCC(=O)N2CCN(c3ccccc3)CC2)c1,2 (inactive)
7,COc1ccc(C(=O)CSc2nc3ccccc3n2CC(=O)c2ccccc2)cc1,-11.1 (inactive)
8,O=C(Nc1cscc1S(=O)(=O)c1ccccc1)c1ccccc1Cl,-10.9 (inactive)
9,CC1Cc2ccccc2N1C(=O)CN1C(=O)NC(C)(CCc2ccccc2)C1=O (stereo unspecified),-12.9 (inactive)
10,O=C(COC(=O)c1ccc(O)cc1)Nc1ccccc1,-6.04 (inactive)
11,O=S(=O)(NC1c2cccc3cccc(c23)C1Sc1ncccn1)c1ccccc1 (stereo unspecified),-20 (inactive)
12,O=[N+]([O-])c1ccc(/C=C/c2ccc3cccc([N+](=O)[O-])c3n2)cc1,-3.36 (inactive)
13,Cc1cc(C(=O)Nc2ccc(Cl)cc2)c(C)n1Cc1cccs1,1.59 (inactive)
14,CCCCOc1ccc(-c2nnn(CCC(=O)N3CCOCC3)n2)cc1,-6.25 (inactive)
15,Cc1ccnc(NS(=O)(=O)c2ccc(NC(=O)c3ccc4c(c3)OCCO4)cc2)n1,-5.99 (inactive)
16,CN1N=C2c3ccccc3CCC2C1c1ccc(F)cc1 (stereo unspecified),-10.9 (inactive)
17,COc1ccc(-c2nc(NC(C)=O)sc2-c2ccccc2)cc1,-9.72 (inactive)
18,Nc1ccccc1Sc1c[nH]c2ccccc12,3.45 (inactive)
19,CCc1cccc(CC)c1NC(=O)Cn1c(-c2ccc(F)cc2)noc1=O,1.93 (inactive)
20,Cc1ccc(C)c(N2CCN(C(=O)CCS(=O)(=O)c3ccc4c(c3)oc(=O)n4C)CC2)c1,-13.2 (inactive)
21,CCOC(=O)c1cc2nc(-c3ccccc3)cc(C)n2n1,2.87 (inactive)
22,O=C(NCc1ccccc1)C1C(=O)Nc2ccccc2C(=O)N1c1ccc2c(c1)OCCO2 (stereo unspecified),-5.03 (inactive)

row,SMILES,"activity change, negative = inhibition"
1,CSc1ccccc1NC(=O)CN(c1cccc(C)c1)S(C)(=O)=O,2 (inactive)
2,CC(OC(=O)COc1ccccc1)C(=O)NC1CCCC1 (stereo unspecified),-4.16 (inactive)
3,O=S(=O)(c1ccc(Cl)cc1)N1CCN=C1SCc1cccc(Cl)c1,-8.56 (inactive)
4,CCCN1C(=O)C(O)(c2c(C)[nH]c3ccccc23)c2ccccc21 (stereo unspecified),-18.9 (inactive)
5,COc1ccc(CNC(=O)c2sc3nc4c(c(C(F)(F)F)c3c2N)CCC4)cc1OC,-11.4 (inactive)
6,CN(Cc1ccc([N+](=O)[O-])cc1)c1ccccc1,-10.1 (inactive)
7,Cc1ccc(NCC(=O)c2ccc(C)cc2)cc1,0.121 (inactive)
8,Cn1c(=O)c2c(-c3ccccc3)n(-c3cc([N+](=O)[O-])ccc3N)cc2n(C)c1=O,-18.8 (inactive)
9,CC1(C(=O)NS(=O)(=O)c2cccc(C#N)c2)CCN1C(=O)C1(c2ccc(Cl)cc2)CCC1 (stereo unspecified),-1.38 (inactive)
10,C[C@@H]1CN([C@@H](C)CO)C(=O)c2cccc(NC(=O)c3nc4ccccc4s3)c2O[C@@H]1CN(C)CC1CC1,-19.9 (inactive)
11,Cc1nc(-c2ccc([N+](=O)[O-])cc2)c(-c2ccccc2)o1,-20.8 (inactive)
12,O=C(CN1CCN(S(=O)(=O)c2ccc(Cl)cc2)CC1)Nc1ccc2c(c1)CCC2,-9.95 (inactive)
13,CC(NC(=O)c1ccncc1)c1ccc(Cl)cc1Cl (stereo unspecified),-19.8 (inactive)
14,O=C(Nc1ccn(Cc2ccc(Cl)cc2)n1)c1ccccc1,-0.788 (inactive)
15,CCCOC(=O)c1ccc(NC(=O)c2nc3nc(C)cc(C)n3n2)cc1,-9.11 (inactive)
16,C[C@@H]1CCCCO[C@H](CN(C)C(=O)CCCN(C)C)[C@H](C)CN([C@@H](C)CO)C(=O)c2cc(NC(=O)Nc3cccc4ccccc34)ccc2O1,14.9 (inactive)
17,CCOc1ccccc1C(=O)NCC(=O)OCCOc1cccc(Cl)c1,-4.31 (inactive)
18,CCOC(=O)C(C)(C)n1nnc(-c2ccc([N+](=O)[O-])cc2)n1,-7.22 (inactive)
19,O=c1c2ccccc2nc(SCc2ccccc2)n1CC1CCCO1 (stereo unspecified),-7.73 (inactive)
20,Cc1ccc(N2C(=S)NC3c4cc(Cl)ccc4OC2(C)C3C(=O)N(C)C)cc1 (stereo unspecified),-10.2 (inactive)
21,CC1(c2ccc3ccccc3c2)NC(=O)N(CC(=O)N2CCN(c3ccccc3O)CC2)C1=O (stereo unspecified),-0.089 (inactive)
22,O=C(Nc1ccc(Br)cc1)c1cccnc1N1CCCCC1,-2.35 (inactive)

row,SMILES,"activity change, negative = inhibition"
1,CCc1ccc2nc(SCC(=O)Nc3ccccc3N3CCOCC3)c(C#N)cc2c1,26.5 (inactive)
2,CSc1nc2ccc(NS(=O)(=O)c3ccc([N+](=O)[O-])cc3)cc2s1,-13.8 (inactive)
3,COc1ccc(C2CC(c3cccs3)=Nc3ccccc3S2)cc1 (stereo unspecified),-8.48 (inactive)
4,Cc1ccccc1CSc1nnc(-c2ccccn2)n1C,-8.9 (inactive)
5,CCOC(=O)c1c(C)[nH]c(C)c1S(=O)(=O)NCCN1CCN(c2ccccc2F)CC1,-19 (inactive)
6,O=C(CSc1nnc(COc2cccc3cccnc23)o1)c1ccc(F)cc1,-5.21 (inactive)
7,O=C(O)c1nn2c(C(F)(F)F)cc(-c3cccs3)nc2c1Cl,-5.18 (inactive)
8,COc1ccc(CC(=O)Nc2cc(S(=O)(=O)Nc3ccc(OC)cc3)ccc2OC)cc1,-1.66 (inactive)
9,COC(=O)c1sccc1NC(=O)CNC(=O)c1ccccc1,0.487 (inactive)
10,COC(=O)c1cc(C)sc1NC(=O)CC1Nc2ccccc2NC1=O (stereo unspecified),-8.77 (inactive)
11,CCOC(=O)c1cccc(OS(=O)(=O)Cc2ccccc2)c1,-12 (inactive)
12,CCOc1ccccc1N1CC(C(=O)Nc2cccc(S(=O)(=O)N3CCCCC3)c2)CC1=O (stereo unspecified),-13.4 (inactive)
13,c1cc2cc(-c3c(-c4ccc5c(c4)OCO5)noc3-c3ccsc3)ccc2[nH]1,1.33 (inactive)
14,Cc1cc(C)cc(NC(=O)COC(=O)CC2CCCC2)c1,6.08 (inactive)
15,COc1cc(SC)ccc1C(=O)N(Cc1ccccc1)c1ccccn1,-8.93 (inactive)
16,COC(=O)c1nc(-c2ccc(C)cc2)[nH]c1C(C)(C)C,-4.35 (inactive)
17,O=C(O)CNC(=O)C(c1ccccc1)c1ccccc1,3.94 (inactive)
18,O=C(C[n+]1ccc(Cc2ccccc2)cc1)Nc1ccc([N+](=O)[O-])cc1Cl,-2.8 (inactive)
